# According to ChEMBL document CHEMBL3988442, “University of Dundee, Small-Polar-MMV Screening Library” (2021):
# For some of these results: Potency and affinity values are given separately.
# How the values were obtained:
# Design in all cases: scale not given: direction of the effect not stated beside the values
# [1] = target: Protein translocase subunit SecA (Escherichia coli (strain K12)) (UniProt P10408); assay: Assay to Identify E. coli SecA ATPase Inhibitors; type: functional; conditions: 30 µM
# [2] = target: T1, Ubiquitin-activating enzyme e1, putative (Leishmania donovani (strain BPK282A1)) (UniProt E9BSI1); assay: Leishmania donovani Ubiquitin Activating Enzyme (LdE1); type: functional; conditions: 30 µM
# T1 sequence (whole entry): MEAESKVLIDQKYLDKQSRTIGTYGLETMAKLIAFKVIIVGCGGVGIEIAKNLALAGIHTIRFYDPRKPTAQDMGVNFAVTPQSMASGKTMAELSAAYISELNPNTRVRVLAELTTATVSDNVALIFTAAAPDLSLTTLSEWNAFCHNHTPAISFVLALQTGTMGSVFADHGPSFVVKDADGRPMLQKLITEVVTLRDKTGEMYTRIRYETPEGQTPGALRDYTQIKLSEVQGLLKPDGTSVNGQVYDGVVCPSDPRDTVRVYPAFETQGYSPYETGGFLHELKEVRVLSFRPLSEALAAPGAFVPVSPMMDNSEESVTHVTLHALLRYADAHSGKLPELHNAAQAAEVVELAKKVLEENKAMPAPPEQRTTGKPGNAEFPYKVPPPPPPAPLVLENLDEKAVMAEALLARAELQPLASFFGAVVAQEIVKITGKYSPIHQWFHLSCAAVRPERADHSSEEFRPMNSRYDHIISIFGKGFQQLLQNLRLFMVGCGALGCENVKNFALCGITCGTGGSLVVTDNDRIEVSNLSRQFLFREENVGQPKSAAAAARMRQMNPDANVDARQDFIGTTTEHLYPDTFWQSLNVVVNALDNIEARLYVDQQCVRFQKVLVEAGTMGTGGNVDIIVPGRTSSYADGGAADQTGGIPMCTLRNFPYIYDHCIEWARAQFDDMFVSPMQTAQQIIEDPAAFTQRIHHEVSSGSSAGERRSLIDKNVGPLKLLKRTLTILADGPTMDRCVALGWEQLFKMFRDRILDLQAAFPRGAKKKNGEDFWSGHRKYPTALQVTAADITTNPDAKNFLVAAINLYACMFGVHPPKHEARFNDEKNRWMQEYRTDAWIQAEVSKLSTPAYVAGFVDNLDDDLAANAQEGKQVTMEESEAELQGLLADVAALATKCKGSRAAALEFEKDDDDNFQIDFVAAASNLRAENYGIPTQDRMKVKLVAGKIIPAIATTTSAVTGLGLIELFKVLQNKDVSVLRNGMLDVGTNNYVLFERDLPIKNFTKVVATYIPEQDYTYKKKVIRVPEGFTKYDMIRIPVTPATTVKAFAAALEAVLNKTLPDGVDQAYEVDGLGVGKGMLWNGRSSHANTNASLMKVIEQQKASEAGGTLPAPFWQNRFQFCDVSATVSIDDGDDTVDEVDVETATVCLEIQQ
# [3] = target: AMP-activated protein kinase, AMPK (Homo sapiens) (UniProt P54646+O43741+P54619+Q9UGJ0+Q9Y478+Q13131+Q9UGI9); assay: AMP-dependent Kinase enzyme assay. An in vitro enzyme assay that detects ADP turnover that is directly proportional to AMPK activity. This uses naive AMPK that is activated during the assay with MK-8722; type: functional; conditions: 30 µM
# [4] = target: Sialic acid-binding Ig-like lectin 9 (Homo sapiens) (UniProt Q9Y336); assay: Hs-Siglec9 ALPHAscreen SOP 20170721; conditions: 10 µM
# Trypanosoma cruzi = assay: Trypanosoma cruzi phosphomannomutase and mannose-1-phosphate guanylyltransferase assay; type: functional; conditions: 10 µM
# [5] = target: T2, Arginase-2, mitochondrial (Homo sapiens) (UniProt P78540); assay: in vitro enzyme assay to detect the production of urea directly proportional to the activity of Arginase II; type: functional; conditions: 33.3 µM; further: in the data most compounds retested in dose-response had high values
# T2 sequence (whole entry): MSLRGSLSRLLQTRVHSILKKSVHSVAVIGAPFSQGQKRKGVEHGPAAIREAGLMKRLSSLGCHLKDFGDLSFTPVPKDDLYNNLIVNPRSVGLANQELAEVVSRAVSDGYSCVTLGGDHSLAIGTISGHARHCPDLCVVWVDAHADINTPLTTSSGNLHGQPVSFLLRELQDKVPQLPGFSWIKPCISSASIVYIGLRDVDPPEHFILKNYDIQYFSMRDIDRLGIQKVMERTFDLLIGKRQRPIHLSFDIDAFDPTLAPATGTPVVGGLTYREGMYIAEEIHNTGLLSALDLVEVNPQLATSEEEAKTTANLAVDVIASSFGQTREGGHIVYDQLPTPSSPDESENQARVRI
# [6] = target: T3, Proteasome subunit beta (Trypanosoma cruzi) (UniProt O96673); assay: Trypanosoma cruzi proteasome chymotrypsin-like activity (TcProtChymo) assay.; further: in the data most compounds retested in dose-response had high values; type: functional; conditions: 9.37 µM
# T3 sequence (whole entry): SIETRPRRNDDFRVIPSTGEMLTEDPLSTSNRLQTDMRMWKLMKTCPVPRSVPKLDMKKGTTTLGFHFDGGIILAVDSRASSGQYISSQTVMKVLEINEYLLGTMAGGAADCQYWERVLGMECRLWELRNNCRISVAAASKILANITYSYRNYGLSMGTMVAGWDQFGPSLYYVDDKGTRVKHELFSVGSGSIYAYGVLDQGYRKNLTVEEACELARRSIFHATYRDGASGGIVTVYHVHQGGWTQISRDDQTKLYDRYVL
# Homo sapiens = species on record: Homo sapiens; assay: To identify inhibition of the IFN signalling (Jak-Stat) pathway via expression of an eGFP reporter gene under the control of an IFN-stimulated response element (ISRE) containing MxA promoter.; type: functional; conditions: 30 µM
# [7] = target: T4, Tyrosyl-tRNA synthetase, putative (Trypanosoma cruzi (strain CL Brener)) (UniProt Q4DSP6); assay: Trypanosoma cruzi tyrosyl tRNA synthetase (TcYRS) _High Tyrosine SOP; type: functional; conditions: 30 µM; further: in the data most compounds retested in dose-response had high values
# T4 sequence (whole entry): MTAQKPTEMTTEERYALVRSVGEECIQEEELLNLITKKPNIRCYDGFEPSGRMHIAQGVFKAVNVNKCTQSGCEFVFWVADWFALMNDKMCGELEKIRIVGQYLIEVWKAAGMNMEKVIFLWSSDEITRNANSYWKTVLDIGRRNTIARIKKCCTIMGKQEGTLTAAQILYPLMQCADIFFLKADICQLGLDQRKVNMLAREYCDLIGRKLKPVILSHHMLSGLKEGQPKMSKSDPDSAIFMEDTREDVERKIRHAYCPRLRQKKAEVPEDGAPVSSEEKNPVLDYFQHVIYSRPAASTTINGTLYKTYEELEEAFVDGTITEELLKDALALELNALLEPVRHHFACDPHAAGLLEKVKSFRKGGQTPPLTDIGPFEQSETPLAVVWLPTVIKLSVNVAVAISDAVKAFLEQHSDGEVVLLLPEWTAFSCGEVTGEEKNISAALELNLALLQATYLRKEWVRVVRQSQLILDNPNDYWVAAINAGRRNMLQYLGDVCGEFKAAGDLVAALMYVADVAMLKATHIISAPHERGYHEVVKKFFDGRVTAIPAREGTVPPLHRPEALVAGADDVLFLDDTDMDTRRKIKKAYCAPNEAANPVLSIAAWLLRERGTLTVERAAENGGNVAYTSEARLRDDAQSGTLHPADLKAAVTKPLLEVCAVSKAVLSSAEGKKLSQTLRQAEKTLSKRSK
# [8] = target: T4, Tyrosyl-tRNA synthetase, putative (Trypanosoma cruzi (strain CL Brener)); assay: Trypanosoma cruzi tyrosyl tRNA synthetase (TcYRS) SOP; type: functional; conditions: 30 µM
# [9] = target: Chromo domain-containing protein 1 (Saccharomyces cerevisiae (strain ATCC 204508 / S288c) (Baker's yeast)) (UniProt P32657); assay: ScCHD-1 Enzyme Inhibition Assay; type: functional; conditions: 30 µM; further: in the data most compounds retested in dose-response had high values
# Chain of Chromo domain-containing protein 1 (Saccharomyces cerevisiae (strain ATCC 204508 / S288c) (Baker's yeast)) (P32657 whole entry, the tested form may be a part): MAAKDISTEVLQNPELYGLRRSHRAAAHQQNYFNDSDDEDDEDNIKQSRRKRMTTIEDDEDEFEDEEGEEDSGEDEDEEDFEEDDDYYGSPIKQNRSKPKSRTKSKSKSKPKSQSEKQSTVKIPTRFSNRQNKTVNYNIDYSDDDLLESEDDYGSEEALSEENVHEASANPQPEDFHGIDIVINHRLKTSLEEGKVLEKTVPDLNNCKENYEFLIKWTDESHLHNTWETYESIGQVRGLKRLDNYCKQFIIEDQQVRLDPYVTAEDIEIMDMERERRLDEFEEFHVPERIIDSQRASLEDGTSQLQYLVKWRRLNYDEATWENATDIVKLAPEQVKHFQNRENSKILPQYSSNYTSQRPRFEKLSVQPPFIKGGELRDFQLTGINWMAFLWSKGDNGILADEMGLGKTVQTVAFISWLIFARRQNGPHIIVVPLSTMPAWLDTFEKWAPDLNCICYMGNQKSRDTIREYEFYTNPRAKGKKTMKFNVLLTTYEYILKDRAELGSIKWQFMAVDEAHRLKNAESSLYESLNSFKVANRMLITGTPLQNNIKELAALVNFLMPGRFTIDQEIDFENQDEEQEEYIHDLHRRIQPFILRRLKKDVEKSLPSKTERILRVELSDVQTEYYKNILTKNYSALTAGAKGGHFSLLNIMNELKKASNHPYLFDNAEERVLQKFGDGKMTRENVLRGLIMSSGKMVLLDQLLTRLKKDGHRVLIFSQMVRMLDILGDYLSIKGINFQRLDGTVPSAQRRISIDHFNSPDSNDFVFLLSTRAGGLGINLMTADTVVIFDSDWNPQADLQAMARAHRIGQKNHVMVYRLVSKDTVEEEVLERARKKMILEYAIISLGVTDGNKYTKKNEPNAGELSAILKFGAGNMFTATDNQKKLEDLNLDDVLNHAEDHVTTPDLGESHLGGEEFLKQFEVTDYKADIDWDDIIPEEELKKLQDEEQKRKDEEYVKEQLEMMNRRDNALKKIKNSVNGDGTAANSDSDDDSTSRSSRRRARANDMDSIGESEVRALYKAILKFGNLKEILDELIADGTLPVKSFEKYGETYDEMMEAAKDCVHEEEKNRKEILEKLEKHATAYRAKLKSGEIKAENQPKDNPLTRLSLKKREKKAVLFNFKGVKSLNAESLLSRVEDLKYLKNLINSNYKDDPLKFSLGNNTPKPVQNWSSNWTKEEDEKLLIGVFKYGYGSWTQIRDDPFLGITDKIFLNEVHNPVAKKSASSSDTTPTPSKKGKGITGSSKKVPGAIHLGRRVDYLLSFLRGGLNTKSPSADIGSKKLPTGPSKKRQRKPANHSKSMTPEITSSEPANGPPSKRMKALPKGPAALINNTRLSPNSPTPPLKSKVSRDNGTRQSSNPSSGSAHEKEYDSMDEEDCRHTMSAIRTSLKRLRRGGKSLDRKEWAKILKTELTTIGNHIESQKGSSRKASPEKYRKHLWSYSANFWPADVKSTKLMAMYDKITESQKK
# Chain of Sialic acid-binding Ig-like lectin 9 (Homo sapiens) (Q9Y336 whole entry): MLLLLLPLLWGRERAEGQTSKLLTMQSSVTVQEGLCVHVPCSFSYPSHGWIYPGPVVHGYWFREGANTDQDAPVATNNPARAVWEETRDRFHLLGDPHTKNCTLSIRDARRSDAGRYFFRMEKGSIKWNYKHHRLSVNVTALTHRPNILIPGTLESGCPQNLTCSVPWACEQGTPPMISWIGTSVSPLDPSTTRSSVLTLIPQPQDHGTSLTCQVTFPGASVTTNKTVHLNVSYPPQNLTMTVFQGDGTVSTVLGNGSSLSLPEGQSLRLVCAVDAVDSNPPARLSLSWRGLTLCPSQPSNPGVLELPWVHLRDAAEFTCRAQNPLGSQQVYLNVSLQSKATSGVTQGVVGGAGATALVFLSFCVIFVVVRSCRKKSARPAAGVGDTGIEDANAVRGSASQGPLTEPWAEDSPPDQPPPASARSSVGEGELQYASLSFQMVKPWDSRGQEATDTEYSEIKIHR
# Chain of Protein translocase subunit SecA (Escherichia coli (strain K12)) (P10408 whole entry): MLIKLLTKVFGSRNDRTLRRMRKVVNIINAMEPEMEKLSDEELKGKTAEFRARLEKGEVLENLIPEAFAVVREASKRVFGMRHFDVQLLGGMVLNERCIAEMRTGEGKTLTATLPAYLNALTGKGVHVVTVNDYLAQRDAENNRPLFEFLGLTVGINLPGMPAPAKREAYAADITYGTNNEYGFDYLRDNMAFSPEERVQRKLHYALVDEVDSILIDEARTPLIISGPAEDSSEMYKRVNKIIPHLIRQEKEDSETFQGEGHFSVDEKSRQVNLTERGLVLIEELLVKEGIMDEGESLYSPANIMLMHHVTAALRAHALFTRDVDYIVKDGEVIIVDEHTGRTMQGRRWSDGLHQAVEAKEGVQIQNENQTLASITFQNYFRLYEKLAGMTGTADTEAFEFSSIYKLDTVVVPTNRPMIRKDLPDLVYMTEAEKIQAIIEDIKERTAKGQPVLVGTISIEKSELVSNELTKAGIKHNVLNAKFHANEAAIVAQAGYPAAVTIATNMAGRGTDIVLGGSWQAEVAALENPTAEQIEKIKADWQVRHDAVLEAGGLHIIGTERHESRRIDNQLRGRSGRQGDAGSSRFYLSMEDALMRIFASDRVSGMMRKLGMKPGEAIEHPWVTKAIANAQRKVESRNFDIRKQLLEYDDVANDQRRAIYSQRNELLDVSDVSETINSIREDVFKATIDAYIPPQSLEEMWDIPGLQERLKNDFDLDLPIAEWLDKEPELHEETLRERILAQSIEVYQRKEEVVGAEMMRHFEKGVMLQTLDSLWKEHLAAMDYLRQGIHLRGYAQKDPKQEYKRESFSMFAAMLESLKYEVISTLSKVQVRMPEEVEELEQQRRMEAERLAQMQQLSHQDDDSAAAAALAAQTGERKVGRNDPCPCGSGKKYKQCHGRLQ
SMILES,Percent Effect [1],Percent Effect [2],Percent Effect [3],Percent Effect [4],Percent Effect (Trypanosoma cruzi),Percent Effect [5],Percent Effect [6],Percent Effect (Homo sapiens),Percent Effect [7],Percent Effect [8],Percent Effect [9]
CCC(C)[C@H](NC(=O)c1cc(Br)ccc1-n1cnnn1)C(=O)OC (stereo partly specified),-3%,-1.33%,-6.14%,-6.61%,-2.36%,-11.1%,2.03%,-0.401%,-19.1%,-17.9%,0.0287%
COc1cccc(S(=O)(=O)NC2CNC(=O)C2)c1 (stereo unspecified),-6%,2.74%,3.51%,9.97%,6.66%,-1.36%,2.31%,-0.016%,4.3%,12.5%,-5.21%
c1ncn(Cc2cnc3n2CCN(Cc2ccsc2)CC3)n1,-7.34%,5.33%,7.1%,2.34%,-5.32%,-2.1%,5.9%,14.2%,2.13%,8.97%,2.03%
Cc1nnn2c1COCC(CNC(=O)c1ccc3[nH]ccc3c1)C2 (stereo unspecified),-2.29%,13%,-0.0167%,8.82%,9.73%,-46.9%,18.1%,14.9%,6.45%,13.6%,-3.15%
NC(=O)C1CCN(C(=O)CCn2ccc3cc(Br)ccc32)CC1,-0.921%,4.17%,-4.65%,21.5%,2.43%,14.6%,2.63%,-3.52%,3.16%,2.56%,-4.07%
c1ccc(-n2nnnc2CN2CCCC(Cn3cncn3)C2)cc1 (stereo unspecified),-1.71%,6.33%,5.51%,4.14%,-5.03%,0.645%,9.61%,4.63%,3.12%,10.1%,-17.9%
NS(=O)(=O)N1CCc2ccc(NC(=O)Cc3ccc(F)cc3)cc21,-2.62%,2.74%,-2.62%,3.78%,4.31%,-39.1%,6.92%,20.9%,-3.23%,2.5%,-1.74%
N#Cc1ccc(CNCC(C(=O)N2CCOCC2)c2ccccc2)cc1 (stereo unspecified),-2.65%,10.4%,-4.88%,7.63%,2.06%,-75.9%,4.16%,-2.22%,4.3%,13.6%,-3.12%
O=C1COC2(COCCN(Cc3cccnc3)C2)CN1c1ccoc1 (stereo unspecified),-0.625%,5.2%,2.84%,0.684%,-10.6%,7.1%,4.87%,8.52%,0%,1.28%,-1.12%
CSCCC(=O)N1CCC(Oc2cc(C)ccc2F)(C(=O)O)CC1,-1.39%,-1.39%,-5.71%,-2.17%,-2.43%,-1.32%,0.351%,-30.7%,-2.1%,2.56%,2.79%
CC(C)CS(=O)(=O)N1C[C@H]2C[C@H](C(=O)NCc3ccccc3)[C@@H](C1)O2,1.12%,9.33%,4.22%,-2.68%,-10%,0.88%,13.3%,2.72%,3.17%,2.56%,-5.74%
